# Data reported in ChEMBL document CHEMBL5308541, “MAIP: An Open-Source Tool to Enrich High-Throughput Screening Output and Identify Novel, Druglike Molecules with Antimalarial Activity” (ACS Med Chem Lett, 2023).
# The campaign covered roughly 150,000 compounds. About 540 (0.36%) showed an effect of 50% or more. This is one part of a sample in which strong results are shown more often than they occur.
# System: Plasmodium falciparum
# Experiment: Primary screen in NF54 nanoGlo assay, in single point, at 2uM, 72h; a lower Z score goes with more inhibition
# Format: functional, Erythrocyte
# Settings: timepoint 72 hour
Structure (SMILES),% Inhibition,Z score
Cc1cccc2c(-c3ccc(N4CCN(C)CC4)nn3)c[nH]c12,-16%,2.75
CNC(=O)CN1CCC(Nc2ncnc3ccc(C(C)C)cc23)CC1,2%,-0.48
COc1ccc2[nH]cc(C3=CCN(c4ccc5nnc(-c6ccccc6F)n5n4)CC3)c2c1,51%,-8.85
Fc1ccccc1-c1nnc2ccc(NCc3ccccc3OC3CCCC3)nn12,-5%,0.8
CCCc1cccc(CNC2CCN(C3CCN(C)CC3)CC2)c1,76%,-16.27
FC(F)(F)Oc1cccc(CNC2CCN(C3CC3)CC2)c1,-13%,2.24
C[C@@H](CNC1CCN(C2CCN(C)CC2)CC1)c1cccc(Cl)c1,97%,-17.23
CN1CCC(N2CCC(NCc3cccc4nsnc34)CC2)CC1,14%,-2.08
Cc1cccc([C@@H](C)CNC2CCN(CCN3CCOCC3)CC2)c1,-4%,0.67
Cn1cc(-c2cncc(C(=O)NC3CCN(c4cccc(F)c4)CC3)c2)cn1,50%,-10.8
Cc1cc(N2CC3COCCC3(C(=O)O)C2)nc2ccc(F)cc12 (stereo not drawn),76%,-13.26
O=C(c1cccc(OCCc2ccccc2)c1)N1CC2COCCC2(C(=O)O)C1 (stereo not drawn),-3%,0.52
Cc1sc2nc(-c3ccccn3)nc(NCCc3nccn3C)c2c1-c1ccccc1,71%,-14.01
CCN1CCN(CC2CN(C/C=C/c3ccc(OC)cc3)CC2CO)CC1 (stereo not drawn),-3%,0.7
O=C1CN(C2CCN(CC3CCCCC3)CC2)[C@]2(CCOC2)CN1Cc1ccccc1,-8%,1.39
Brc1ccc2[nH]c3c(c2c1)CCCC3NC1CCc2[nH]cnc2C1 (stereo not drawn),98%,-19.51
CN(C)C1(CNc2nc(C(F)(F)F)nc3cc4c(cc23)OCO4)CCCCCC1,54%,-8.21
CN(C)C1(CNc2nc(C(F)(F)F)nc3cc(F)ccc23)CCCCCC1,61%,-9.21
CN(C)c1nc(N2CCC(N3CCN(CCO)CC3)CC2)ncc1F,-1%,0.13
Cc1ccccc1CN1CCC(CNc2c3c(nc4ccccc24)CCC3)CC1,94%,-16.23

Structure (SMILES),% Inhibition,Z score
C[C@@H](c1cccc(-c2nccc3ncccc23)c1)N1CCCC1,-7%,1.08
Cc1cc(N2CCC(NCCCN3CCCc4ccccc43)CC2)nc(N)n1,53%,-8.02
Cc1cc(N2CCC(NCCc3cnn(-c4ccccc4)c3)CC2)nc(N)n1,-2%,0.43
Cc1ccc2nc(CCCNC3CCN(c4cc(C)nc(N)n4)CC3)oc2c1,40%,-6.03
COc1ccc2[nH]c(CN3CCC[C@H](N4CCN(c5ccccc5)CC4)C3)c(C)c2c1,-4%,0.66
C[C@@H](c1cccc(-c2nc3cc(C#N)ccc3[nH]2)c1)N(C)C,27%,-4.6
Cc1csc(=O)n1Cc1nnc(C(C)C)o1,-8%,1.5
Cc1cnccc1NCCNCc1nc2ccccc2[nH]1,-2%,0.37
Cc1cnccc1NCCNCc1ccc(OC(C)C)c(Cl)c1,79%,-17.03
CCN1CCN([C@H]2CCN(c3nccc4nccnc34)C2)CC1,2%,-0.37
CCN1CCN([C@H]2CCN(c3ccnc4ccncc34)C2)CC1,96%,-14.59
CCN(C)CC(O)CN1CCC(Oc2cccnc2N2CCCC2)C1 (stereo not drawn),-5%,1.05
COc1ccc2nc(C)cc(NCc3cccc(NC(=O)c4ccco4)c3)c2c1,93%,-18.52
CN(C)Cc1cccc(CCNCc2csc(-c3ccc(C(F)(F)F)cc3)n2)c1,51%,-11.09
CN1CC(=O)N2C[C@@H](NC(=O)c3cccc(-c4ccc(N)nc4)c3)C[C@H]2C1=O,-16%,2.42
Cc1ccc2nc(-c3cccc(NC(=O)c4ccc(OC(F)(F)F)c(Cl)c4)c3)[nH]c2n1,57%,-12.27
Cc1n[nH]nc1C(=O)Nc1ccc2[nH]c(-c3cccc(F)c3)nc2c1,1%,-0.2
CNC(=O)[C@@H]1CC2(CCN(CC3CCCCC3)CC2)CN1c1ccc(C#N)c(C(F)(F)F)c1,-15%,2.59
N#Cc1ccc(N2C[C@H](COCC3CC3)C3(CCN(Cc4cccc(O)c4)CC3)C2)cc1C(F)(F)F,82%,-14.34
